Measurements from PMC7862700, “An all-to-all approach to the identification of sequence-specific readers for epigenetic DNA modifications on cytosine”.

Columns and labels:
Experiment in all cases: DAPPL (digital affinity profiling via proximity ligation, sequencing); 10 mM Tris-HCl pH 7.5, 50 mM NaCl, 1 mM DTT, 4% glycerol, room temperature, 30 min; GST-TFs on glutathione beads, 16-mer random dsDNA library, 0.1% formaldehyde crosslink after washing; high values mean tight binding
FEV = target: T1, FEV (Homo sapiens, UniProt Q99581 1-238); settings: protein: recombinant; tags: N-terminal GST; dsDNA, one strand shown
T1 sequence: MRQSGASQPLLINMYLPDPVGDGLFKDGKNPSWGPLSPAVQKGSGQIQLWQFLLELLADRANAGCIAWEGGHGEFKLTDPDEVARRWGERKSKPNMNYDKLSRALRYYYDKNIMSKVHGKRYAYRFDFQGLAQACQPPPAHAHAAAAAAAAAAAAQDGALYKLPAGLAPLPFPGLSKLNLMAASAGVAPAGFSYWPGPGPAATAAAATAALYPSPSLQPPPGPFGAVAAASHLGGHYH
Outline: (§1)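 Pools were built from human transcription factors expressed in yeast as GST fusions, captured on glutathione beads and DNA-barcoded, along with a tag-only sample. Incubation with 200 nmole of a 16-mer random double-stranded DNA library lasted 30 min at room temperature in Tris/NaCl/DTT/glycerol buffer, and was followed by washing, 0.1% formaldehyde crosslinking, proximity ligation, PCR amplification and Illumina NextSeq500 sequencing. Binding signal is the quotient of each hexamer's read frequency for a factor and its frequency for the tag-only sample.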

ETV5 = ETV5 (Homo sapiens, UniProt P41161 1-510); settings: protein: recombinant; tags: N-terminal GST; dsDNA, one strand shown
ETV5, sequence (P41161 whole entry): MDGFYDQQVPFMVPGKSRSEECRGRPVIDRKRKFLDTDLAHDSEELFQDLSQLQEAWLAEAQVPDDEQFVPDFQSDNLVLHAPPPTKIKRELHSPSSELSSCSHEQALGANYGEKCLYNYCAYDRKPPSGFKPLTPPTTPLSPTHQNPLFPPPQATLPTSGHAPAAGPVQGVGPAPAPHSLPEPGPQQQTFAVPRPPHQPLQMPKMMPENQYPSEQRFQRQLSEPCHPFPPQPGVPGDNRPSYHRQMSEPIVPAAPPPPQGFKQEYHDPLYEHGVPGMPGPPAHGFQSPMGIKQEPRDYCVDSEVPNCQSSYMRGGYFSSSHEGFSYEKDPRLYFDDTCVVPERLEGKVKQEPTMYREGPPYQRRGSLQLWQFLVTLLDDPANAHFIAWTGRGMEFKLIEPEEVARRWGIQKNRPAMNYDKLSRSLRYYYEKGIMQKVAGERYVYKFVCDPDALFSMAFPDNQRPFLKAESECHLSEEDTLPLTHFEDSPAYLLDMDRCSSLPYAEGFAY
Outline: as §1

HSF1 = HSF1 (Homo sapiens, UniProt Q00613 1-529); settings: protein: recombinant; tags: N-terminal GST; chain copies: 3; dsDNA, one strand shown
HSF1, sequence (Q00613 whole entry): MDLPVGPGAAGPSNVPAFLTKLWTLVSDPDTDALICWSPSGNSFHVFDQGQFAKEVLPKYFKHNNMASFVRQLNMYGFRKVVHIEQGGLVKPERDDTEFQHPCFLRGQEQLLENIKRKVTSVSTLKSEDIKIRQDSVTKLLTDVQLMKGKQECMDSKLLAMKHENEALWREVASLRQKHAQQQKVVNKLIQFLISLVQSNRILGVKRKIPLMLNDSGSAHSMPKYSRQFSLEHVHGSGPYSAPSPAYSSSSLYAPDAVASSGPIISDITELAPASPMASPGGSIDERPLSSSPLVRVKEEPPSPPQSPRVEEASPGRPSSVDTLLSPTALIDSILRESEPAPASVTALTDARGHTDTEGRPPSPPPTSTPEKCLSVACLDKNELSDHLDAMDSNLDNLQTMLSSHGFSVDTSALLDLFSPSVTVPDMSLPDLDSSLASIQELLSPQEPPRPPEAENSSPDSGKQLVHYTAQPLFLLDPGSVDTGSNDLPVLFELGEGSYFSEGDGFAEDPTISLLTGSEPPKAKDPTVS
Outline: as §1

SPIC = target: T2, SPIC (Homo sapiens, UniProt Q8N5J4 1-248); settings: protein: recombinant; tags: N-terminal GST; dsDNA, one strand shown
T2 sequence: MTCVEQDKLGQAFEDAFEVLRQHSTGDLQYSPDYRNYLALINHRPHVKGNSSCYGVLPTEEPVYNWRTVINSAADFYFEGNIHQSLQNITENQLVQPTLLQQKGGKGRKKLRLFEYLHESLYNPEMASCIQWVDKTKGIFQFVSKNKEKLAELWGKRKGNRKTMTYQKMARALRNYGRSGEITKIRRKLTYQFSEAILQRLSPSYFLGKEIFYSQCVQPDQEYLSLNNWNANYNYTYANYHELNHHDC
Outline: as §1

ELF4 = ELF4 (Homo sapiens, UniProt Q99607 1-663); settings: protein: recombinant; tags: N-terminal GST; dsDNA, one strand shown
ELF4, sequence (Q99607 whole entry): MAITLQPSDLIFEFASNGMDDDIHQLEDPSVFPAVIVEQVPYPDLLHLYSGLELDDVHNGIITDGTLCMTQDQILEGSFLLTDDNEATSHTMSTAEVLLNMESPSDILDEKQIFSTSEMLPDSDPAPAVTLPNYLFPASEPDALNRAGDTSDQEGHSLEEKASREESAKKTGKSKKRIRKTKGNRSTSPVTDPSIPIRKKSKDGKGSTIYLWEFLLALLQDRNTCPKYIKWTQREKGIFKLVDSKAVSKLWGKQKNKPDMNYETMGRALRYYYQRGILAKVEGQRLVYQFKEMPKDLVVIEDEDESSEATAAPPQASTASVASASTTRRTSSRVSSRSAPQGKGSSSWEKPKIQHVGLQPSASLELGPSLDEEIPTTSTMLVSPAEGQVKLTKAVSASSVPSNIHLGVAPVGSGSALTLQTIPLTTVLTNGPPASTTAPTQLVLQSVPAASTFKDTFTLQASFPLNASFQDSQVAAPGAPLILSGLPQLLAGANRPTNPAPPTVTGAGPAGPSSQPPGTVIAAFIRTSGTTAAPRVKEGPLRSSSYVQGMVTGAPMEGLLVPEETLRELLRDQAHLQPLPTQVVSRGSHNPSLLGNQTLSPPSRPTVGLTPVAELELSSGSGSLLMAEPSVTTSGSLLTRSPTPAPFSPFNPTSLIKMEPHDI
Outline: as §1

ELK4 = target: T3, ELK4 (Homo sapiens, UniProt P28324-2 1-405); settings: protein: recombinant; tags: N-terminal GST; dsDNA, one strand shown
T3 sequence: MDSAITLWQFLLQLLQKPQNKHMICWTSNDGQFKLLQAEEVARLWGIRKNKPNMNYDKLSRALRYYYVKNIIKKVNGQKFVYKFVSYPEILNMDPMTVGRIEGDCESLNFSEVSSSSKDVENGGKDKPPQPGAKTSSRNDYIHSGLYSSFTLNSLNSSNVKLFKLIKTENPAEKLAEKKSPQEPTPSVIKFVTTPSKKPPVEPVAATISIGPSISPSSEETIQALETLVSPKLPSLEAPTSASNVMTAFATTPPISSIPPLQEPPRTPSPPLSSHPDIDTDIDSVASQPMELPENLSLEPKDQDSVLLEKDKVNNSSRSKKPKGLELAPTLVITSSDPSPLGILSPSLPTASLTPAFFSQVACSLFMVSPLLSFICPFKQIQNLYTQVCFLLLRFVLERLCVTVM
Outline: as §1

ETV2 = target: T4, ETV2 (Homo sapiens, UniProt O00321 1-342); settings: protein: recombinant; tags: N-terminal GST; dsDNA, one strand shown
T4 sequence: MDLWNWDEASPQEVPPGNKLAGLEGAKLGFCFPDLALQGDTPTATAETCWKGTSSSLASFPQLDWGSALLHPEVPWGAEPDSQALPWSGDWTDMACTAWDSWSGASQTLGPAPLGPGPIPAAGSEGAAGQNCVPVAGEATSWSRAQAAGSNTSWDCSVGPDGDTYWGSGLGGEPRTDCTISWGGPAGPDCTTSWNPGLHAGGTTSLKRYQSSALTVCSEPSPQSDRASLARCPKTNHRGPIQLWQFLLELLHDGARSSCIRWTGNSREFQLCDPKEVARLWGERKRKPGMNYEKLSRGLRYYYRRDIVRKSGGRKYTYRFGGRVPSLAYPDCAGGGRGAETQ
Outline: as §1

ELF3 = target: T5, ELF3 (Homo sapiens, UniProt P78545 1-371); settings: protein: recombinant; tags: N-terminal GST; dsDNA, one strand shown
T5 sequence: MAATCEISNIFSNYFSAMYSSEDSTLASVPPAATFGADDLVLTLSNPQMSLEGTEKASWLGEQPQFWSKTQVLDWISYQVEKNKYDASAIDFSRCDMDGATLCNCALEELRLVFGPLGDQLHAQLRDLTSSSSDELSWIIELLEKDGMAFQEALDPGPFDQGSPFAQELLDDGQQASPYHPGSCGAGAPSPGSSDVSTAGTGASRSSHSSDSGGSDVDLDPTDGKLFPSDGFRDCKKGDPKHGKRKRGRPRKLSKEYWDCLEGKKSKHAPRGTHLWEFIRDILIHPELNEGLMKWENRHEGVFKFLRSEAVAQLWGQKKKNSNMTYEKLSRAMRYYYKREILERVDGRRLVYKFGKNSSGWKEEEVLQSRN
Outline: as §1

CRX = CRX (Homo sapiens, UniProt O43186 1-299); settings: protein: recombinant; tags: N-terminal GST; dsDNA, one strand shown
CRX, sequence (O43186 whole entry): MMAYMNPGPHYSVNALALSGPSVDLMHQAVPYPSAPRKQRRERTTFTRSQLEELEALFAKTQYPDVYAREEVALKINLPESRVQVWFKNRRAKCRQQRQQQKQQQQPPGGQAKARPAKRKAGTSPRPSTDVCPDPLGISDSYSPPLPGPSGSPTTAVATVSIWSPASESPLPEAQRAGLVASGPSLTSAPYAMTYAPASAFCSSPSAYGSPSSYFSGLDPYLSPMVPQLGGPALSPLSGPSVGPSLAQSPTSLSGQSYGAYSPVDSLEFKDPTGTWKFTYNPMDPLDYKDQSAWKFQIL
Outline: as §1

ETV1 = ETV1 (Homo sapiens, UniProt P50549 1-477); settings: protein: recombinant; tags: N-terminal GST; dsDNA, one strand shown
ETV1, sequence (P50549 whole entry): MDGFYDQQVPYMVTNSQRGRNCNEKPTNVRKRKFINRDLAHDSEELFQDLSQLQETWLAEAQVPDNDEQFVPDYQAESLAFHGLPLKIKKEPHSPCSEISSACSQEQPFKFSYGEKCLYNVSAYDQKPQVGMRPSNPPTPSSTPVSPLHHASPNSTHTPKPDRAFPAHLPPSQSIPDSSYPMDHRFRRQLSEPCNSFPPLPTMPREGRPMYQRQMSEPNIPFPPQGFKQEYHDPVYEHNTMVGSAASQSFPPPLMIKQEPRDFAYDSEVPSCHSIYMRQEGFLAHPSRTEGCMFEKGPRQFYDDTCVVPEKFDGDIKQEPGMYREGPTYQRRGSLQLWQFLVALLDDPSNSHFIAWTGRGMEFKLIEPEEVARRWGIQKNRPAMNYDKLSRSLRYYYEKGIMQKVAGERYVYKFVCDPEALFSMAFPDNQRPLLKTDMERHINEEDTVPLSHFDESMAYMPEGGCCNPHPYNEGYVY
Outline: as §1

With TTAAAT the binding signal (FEV) was 1.16 fold enrichment (6-mer frequency, TF over GST control), the binding signal (ETV5) was 1.2 fold enrichment (6-mer frequency, TF over GST control) and the binding signal (HSF1) was 1.85 fold enrichment (6-mer frequency, TF over GST control). The binding signal (SPIC) was 1.21 fold enrichment (6-mer frequency, TF over GST control), the binding signal (ELF4) was 1.14 fold enrichment (6-mer frequency, TF over GST control) and the binding signal (ELK4) was 1.22 fold enrichment (6-mer frequency, TF over GST control). The binding signal (ETV2) was 1.25 fold enrichment (6-mer frequency, TF over GST control), the binding signal (ELF3) was 1.22 fold enrichment (6-mer frequency, TF over GST control) and the binding signal (CRX) was 2.92 fold enrichment (6-mer frequency, TF over GST control). For the same sequence, the binding signal (ETV1) was 1.16 fold enrichment (6-mer frequency, TF over GST control).
